Measurements: PubChem BioAssay
Activity calls are given as the source filed them. No rule for the calls is given here.

These compounds were tested against Pantothenate synthetase (Mycobacterium tuberculosis (strain ATCC 25618 / H37Rv)) (UniProt P9WIL5) (assay: Recombinant Mtb pantothenate synthetase (PanC) inhibitors, coupled enzyme, confirmatory (AID 375;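 also: 0% = full reaction with vehicle and 100% = no enzyme background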)). Conditions: coupled enzyme assay; at 10 µM, active compounds read high.
Pantothenate synthetase (Mycobacterium tuberculosis (strain ATCC 25618 / H37Rv)), sequence (P9WIL5 whole entry, looked up): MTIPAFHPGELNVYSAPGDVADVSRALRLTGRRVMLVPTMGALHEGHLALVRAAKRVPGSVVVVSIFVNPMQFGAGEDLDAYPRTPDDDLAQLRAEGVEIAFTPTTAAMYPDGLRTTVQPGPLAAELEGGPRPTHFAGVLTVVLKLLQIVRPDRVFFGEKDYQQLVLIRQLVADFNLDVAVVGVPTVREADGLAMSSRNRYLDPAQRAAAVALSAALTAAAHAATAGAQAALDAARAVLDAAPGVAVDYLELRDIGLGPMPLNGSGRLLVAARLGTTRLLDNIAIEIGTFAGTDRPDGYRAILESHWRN

For `N#Cc1ccccc1Cn1c(=O)n(Cc2ccc(C(=O)NCc3ccco3)cc2)c(=O)c2sccc21`, which inhibition is on record?
The inhibition was 9% (inactive).

For `CC1CCN(CC(O)COC2CCC(C(C)(C)C)CC2)CC1` (stereo not drawn), which inhibition is on record?
Its inhibition is 0% (inactive).

How did the inhibition turn out when `COc1ccc2cc([C@H](C)C(=O)O)ccc2c1` was run?
The inhibition was 0% (inactive).

How did the inhibition turn out when `Nc1nc(NC(=O)c2cccs2)nn1-c1ccccc1` was run?
The inhibition was 1% (inactive).

For `COc1ccc(C(=O)NCc2nnc(SCC(=O)Nc3cc(C)cc(C)c3)o2)cc1OC`, which inhibition is on record?
Its inhibition is 0% (inactive).

Which inhibition does the source give for `CC(C)Cn1c(=O)c(C(=O)NCc2ccccn2)c(O)c2ccccc21` here?
The inhibition was 0% (inactive).

`Cc1ccc(C(=O)/C=C/Nc2cccc(O)c2)cc1` was tested. Which inhibition did it give?
The inhibition was 8% (inactive).

Which inhibition does the source give for `COCCn1c(SCC(=O)Nc2nnc(C)s2)nnc1-c1ccncc1` here?
Its inhibition is 7% (inactive).

`COc1ccccc1NC(=O)C(O)C(O)C(=O)Nc1ccccc1OC` (stereo not drawn) was tested. Which inhibition did it give?
Its inhibition is 3% (inactive).

For `CCOc1ccc(Cn2nnc(C(=O)NCc3ccc(OC)cc3)c2N)cc1`, which inhibition is on record?
Its inhibition is 2% (inactive).

With `CC1(C)O[C@@H]2C[C@H]3[C@@H]4C[C@H](F)C5=CC(=O)C=C[C@]5(C)[C@@]4(F)[C@@H](O)C[C@]3(C)[C@]2(C(=O)CO)O1` as the compound, how does the inhibition read?
Its inhibition is 1% (inactive).

`O=C(NCc1ccc2c(c1)OCO2)c1ccccn1` was tested. Which inhibition did it give?
The inhibition was 6% (inactive).

For `CC(C)c1ccc(S(=O)(=O)N2CCN(C(=O)c3cccc(F)c3)CC2)cc1`, which inhibition is on record?
Its inhibition is 8% (inactive).

For `CCCNC(=O)C1CC(=O)N(c2ccc(OCC(=O)Nc3cc(C)cc(C)c3)cc2)C1` (stereo not drawn), which inhibition is on record?
Its inhibition is 0% (inactive).

How did the inhibition turn out when `CC(=O)C1=C(O)C(=O)N(C2CCCCC2)C1c1ccccc1` (stereo not drawn) was run?
Its inhibition is 0% (inactive).

How did the inhibition turn out when `Cc1nc2ccccn2c1C(=O)NCCCN1CCOCC1` was run?
The inhibition was 10% (inactive).

With `Cc1cc(C(N)=O)c2cc(Br)ccc2n1` as the compound, how does the inhibition read?
Its inhibition is 10% (inactive).

Which inhibition does the source give for `CC1CCC(NC(=O)Cn2ncc3ccccc32)CC1` (stereo not drawn) here?
Its inhibition is 0% (inactive).

How did the inhibition turn out when `Cc1c(NC(=O)c2ccc(Br)o2)c(=O)n(-c2ccccc2)n1C` was run?
Its inhibition is 0% (inactive).

Which inhibition does the source give for `CCS(=O)(=O)N1CCCC(c2nc(-c3cccc(OC)c3)no2)C1` (stereo not drawn) here?
The inhibition was 0% (inactive).

Which inhibition does the source give for `CCOC(=O)N1CCN(C(=O)CSc2nnc(COc3ccccc3)o2)CC1` here?
Its inhibition is 2% (inactive).

`Cc1ccc2c(C)nc(Nc3nc(CSc4nnnn4-c4ccccc4)cc(=O)[nH]3)nc2c1` was tested. Which inhibition did it give?
Its inhibition is 11% (inactive).

With `O=c1nc(N2CCCC2)nc(Nc2ccccc2)[nH]1` as the compound, how does the inhibition read?
The inhibition was 0% (inactive).
